aSyn 5UTR act – Activators working through SNCA 5'UTR binding (MLPCN). alpha-synuclein 5'UTR reporter, activators screen. activity score, % (tested at 7.5 µM), hits read low. 7.1% of 300,000 active. AID 1814; in the data active = activity score below about -60%
Of the large screens only hits and unclear results are named; the others gave an inactive call. The list is a sample of the results.

COc1ccc(S(=O)(=O)N2Cc3ccccc3CC2C(=O)Nc2nccs2)cc1 (configuration not stated)	aSyn 5UTR act -157.6
O=C(Nc1nc2ccccc2s1)Nc1ccc([N+](=O)[O-])cc1Cl	aSyn 5UTR act -99.1
Cn1cccc1-c1nc2ccccc2[nH]1	aSyn 5UTR act -114.1
O=C(NCCc1cnn(-c2ccccc2)c1)c1cc(COc2c(F)cccc2F)on1	aSyn 5UTR act -80
CC(=O)CCC(=O)NCCc1ccccc1F	aSyn 5UTR act -63
Oc1ccc(-c2[nH]ncc2-c2ccc(Cl)cc2)c(O)c1	aSyn 5UTR act -62
CC(=O)Nc1cccc(-c2cn3ccccc3n2)c1	aSyn 5UTR act -78
Cc1ccc(C(=O)Cn2ncsc2=N)cc1	aSyn 5UTR act -163.7
c1ccc(-c2cn3nc(-c4ccccc4)sc3n2)cc1	none
Cc1ccc(NC(=O)CS(=O)c2ccccc2N)c(C)c1 (configuration not stated)	aSyn 5UTR act -96
CCN1/C(=C/c2ccc3cc(C)ccc3[n+]2CC)Sc2ccc3sccc3c21	none
Oc1ccc(/C=N/NC(=S)Nc2cccnc2)cc1O	aSyn 5UTR act -141
COc1ccccc1-c1nnc2sc(-c3cc4ccccc4o3)nn12	none
CN1/C(=C\C(=O)c2cccc([N+](=O)[O-])c2)Sc2ccccc21	aSyn 5UTR act -83
CCN(C(=O)CN1C(=O)S/C(=C\C=C\c2ccccc2)C1=O)C1CCS(=O)(=O)C1 (configuration not stated)	aSyn 5UTR act -118
O=C(N/N=C/c1ccccc1C(F)(F)F)c1ccc(O)cc1	aSyn 5UTR act -134.8
CCCCCCc1ccc(N2C[C@H](C)[C@@H](CC(=O)NCc3ccccc3)C2=O)cc1	aSyn 5UTR act -82
O=C(c1cc2ccccc2oc1=O)N(Cc1ccc(F)cc1)C1CCS(=O)(=O)C1 (configuration not stated)	aSyn 5UTR act -120.6
Cc1ccc(COc2ccc(-c3nnco3)cc2)cc1	aSyn 5UTR act -118.1
COc1cc(C(=O)N=c2sc3c(C)ccc(OC)c3n2C)cc(OC)c1OC	aSyn 5UTR act -222
CCCSc1nnc(Nc2ccccc2C)s1	aSyn 5UTR act -96
CCOc1ccccc1/C=N/Nc1ccccc1[N+](=O)[O-]	aSyn 5UTR act -303.8
N#Cc1ccc(N2Cc3ccccc3C2=NC(=O)c2cccnc2Cl)cc1	aSyn 5UTR act -106.5
Cc1c(-c2nc(-c3cccnc3)no2)cccc1[N+](=O)[O-]	aSyn 5UTR act -81
O=C1c2ccccc2C(=O)c2c1ccc1c(=O)n(-c3ccccc3)[nH]c21	aSyn 5UTR act -109.7
Brc1ccc(CSc2nnc(-c3ccco3)o2)cc1	aSyn 5UTR act -78
CCCCN(CC)CCNC(=O)c1cc2c(=O)n(CC)c3ccccc3c2s1	aSyn 5UTR act -274
CCOC(=O)c1[nH]c2c(c1-c1ccccc1)C(=O)CC(c1ccccc1)C2 (configuration not stated)	aSyn 5UTR act -66
O=C(Nc1ccc(Cl)cn1)c1ccc(Oc2ccccc2)cc1	aSyn 5UTR act -142.5
CCOC(=O)c1cnn(-c2ccccn2)c1N	aSyn 5UTR act -116
COc1ccc(C(=O)/C=C/Nc2cccc(O)c2)cc1	aSyn 5UTR act -94
CCn1nnnc1SCC(=O)c1ccc2c(c1)OCCO2	aSyn 5UTR act -137
c1ccc(-c2nnc(-c3ccccn3)nc2NC2CCCCC2)cc1	none
CCn1c(COc2ccc(C)cc2)nc2ccccc21	aSyn 5UTR act -126
CCOc1ccc2c(c1)S/C(=C\c1cccs1)C(=O)N2	aSyn 5UTR act -134
CC(=O)c1ccc(N/C=C/C(=O)c2ccc(Br)cc2)cc1	aSyn 5UTR act -226
N=C(N)c1ccc(OCCCCCOc2ccc(C(=N)N)cc2)cc1	none
COc1ccc(COc2ccsc2C(=O)Nc2ccc(Cl)c(Cl)c2)cc1	aSyn 5UTR act -68
O=C(N/N=C\c1cccc(OC(=O)c2ccco2)c1)c1ccc2c(c1)OCO2	aSyn 5UTR act -65
COc1ccc(C2Nc3ccccc3C(=O)N2c2ccccc2)cc1CN1CCOCC1 (configuration not stated)	aSyn 5UTR act -69.8
c1ccc(-c2noc(-c3ccncc3)n2)nc1	aSyn 5UTR act -61.6
CC1=C/C(=N\NC(=S)NCCc2ccccc2)CC(C)(C)C1	aSyn 5UTR act -80
CC(/C=N/NC(=O)Cc1cccn1C)=C\c1ccco1	aSyn 5UTR act -69
CC(C)(C)C1CCc2c(sc3c2C(=O)NC(c2ccco2)N3)C1 (configuration not stated)	aSyn 5UTR act -186
Cc1ccc(C)n1-c1ccc(C(=O)Nc2ccccc2F)cc1	aSyn 5UTR act -157
O=C(Nc1nnc(Cc2ccccc2)s1)Nc1ccccc1F	aSyn 5UTR act -103
CC(C)(C)c1ccc(NC(=O)CSc2nnc(-c3n[nH]c4ccccc34)o2)cc1	aSyn 5UTR act -129
CC(C)c1ccc(-c2nnn(CCC(=O)O)n2)cc1	none
COc1ccc2oc(C(=O)C3CC3)c(N)c2c1	aSyn 5UTR act -133.0
COc1ccccc1/C=C/C=N/NC(=O)c1ccccn1	aSyn 5UTR act -74.5
C=CCNc1nc(-c2cc3ccccc3o2)cs1	aSyn 5UTR act -73
O=C(c1ccc(Br)o1)N1CCc2ccccc21	aSyn 5UTR act -154.4
